High-throughput results: PubChem, several laboratories
Mot1-301 SUMO = blocks SUMOylation pathway, rescuing yeast Mot1-301 growth | growth rescue, % at 18.8 µM | hit rate 1% among 320,000 | S. cerevisiae Mot1-301 growth rescue, ATP luminescence, 38.5C; percent above DMSO median, 100 means doubled;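 active = every valid replicate shows activation above 250% relative to neutral control wells; inactive = the rest, any valid replicate at or below 250%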
Bfl-1 A1 inh = inhibitors of the anti-apoptotic protein A1, read as caspase activation | caspase activation, % (no concentration beside the values) | hit rate 0.066% among 330,000 | MEF A1-2A-BIM cells, Caspase-Glo 3/7 luminescence, 3 h; percent of clofoctol response, vehicle zero;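 active = over half of replicate activation scores above 10%, or exactly half above 10 with the replicate mean above 10; inconclusive = replicate mean below 10 yet half the replicates above 10; inactive = over half of replicates below 10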
Efflux pump inh = antifungal efflux pump inhibition, Nile Red retention. inhibition, % at 10 µM. hit rate 0.44% among 330,000. S. cerevisiae Candida pump triplex;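 active = plate passing quality check with inhibition over a set limit, or well fluorescence over plate mean plus 4 SD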;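 also: Nile Red retained in pooled yeast measured as flow cytometry median fluorescence; higher means more Nile Red kept so more efflux inhibition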
VLA-4 inh = inhibition in a human VLA-4 binding assay. P13612. VLA-4 expressing cells, ligand binding flow cytometry. AID 2557. hit rate 0.2% among 330,000. inhibition, % (about 7 µM as worked out from the volumes in the protocol); in the data active = inhibition above about 50%
AHR act = human AHR activation; AHR-responsive luciferase reporter cells, luminescence; AID 2796; P35869; activation, % at 5 µM; hit rate 2.5% among 320,000; in the data active = activation above about 47%
ALR inh = blocks human ALR sulfhydryl oxidase activity. P55789. purified ALR, DTT oxidation, H2O2 HRP-luminol luminescence. inhibition, % (no concentration beside the values). hit rate 3.8% among 290,000;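 active = mean replicate inhibition above about 79%, with every replicate also reaching it, limit read from the data; inconclusive = only one of the two criteria met; inactive = mean below limit and not every replicate reaching it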
Target sequence (P55789 whole entry, looked up): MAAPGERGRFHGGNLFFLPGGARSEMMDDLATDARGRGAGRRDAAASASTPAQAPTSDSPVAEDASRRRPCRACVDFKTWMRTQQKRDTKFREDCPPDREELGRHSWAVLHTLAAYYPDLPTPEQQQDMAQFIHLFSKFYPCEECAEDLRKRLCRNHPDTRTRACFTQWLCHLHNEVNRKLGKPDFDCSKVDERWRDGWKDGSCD
Cmpd fluor yeast = flagged as fluorescent in efflux inhibitor counter-screen | shares compounds with Efflux pump inh | S. cerevisiae AD/pABC3, compound fluorescence, flow cytometry | fluorescence ratio to DMSO, % at 10 µM | hit rate 4% among 1,700 | AID 588517;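 active = fluorescence ratio to DMSO above its plate's cutoff, the plate mean ratio plus 5 SD, cut at about 210% in these data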;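 also: unstained yeast with no Nile Red so the signal is compound autofluorescence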
Mdr1 pump inh = inhibitors of Candida albicans Mdr1 efflux pump; shares compounds with Efflux pump inh; S. cerevisiae AD/CaMDR1, Nile Red efflux, flow cytometry; inhibition, % at 10 µM; hit rate 1% among 1,700; AID 588518; in the data active = inhibition above about 26%;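 also: higher means more Nile Red retained so more efflux inhibition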
CaCdr2 efflux inh = blocks the Candida albicans Cdr2 efflux pump in yeast. Nile Red retention ratio vs DMSO, % at 10 µM. hit rate 4% among 1,700. shares compounds with Efflux pump inh. S. cerevisiae AD/CaCDR2, Nile Red retention, flow cytometry; in the data active = Nile Red retention ratio vs DMSO above about 190%;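 also: higher ratio means more blocking of Cdr2 efflux of the dye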
CaCdr1 efflux inh = Candida Cdr1 efflux pump inhibition; S. cerevisiae AD/CaCDR1, Nile Red efflux, flow cytometry; inhibition, % at 10 µM; shares compounds with Efflux pump inh; hit rate 1% among 1,700;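 active = inhibition above the screen-wide mean plus twice its standard deviation, cut at about 32% in these data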
A number is an active result; i = inactive; ? = inconclusive; nt = not tested or not shown. Shown are actives, neighbours in structure and some others; about 7.2% of the full set was active somewhere.

SMILES | Mot1-301 SUMO | Bfl-1 A1 inh | Efflux pump inh | VLA-4 inh | AHR act | ALR inh | Cmpd fluor yeast | Mdr1 pump inh | CaCdr2 efflux inh | CaCdr1 efflux inh
COc1ccc2nc(SCc3cnc(C)nc3N)[nH]c2c1 | i | i | i | i | i | i | nt | nt | nt | nt
O=C(NCC(c1cccs1)N1CCOCC1)c1ccc(Cl)c([N+](=O)[O-])c1 (centres undefined) | i | i | i | i | i | i | nt | nt | nt | nt
COc1ccc(NC(=O)Cn2cc(S(=O)(=O)Cc3ccccc3)c3ccccc32)c(OC)c1 | i | i | 9.6 | i | i | i | i | i | i | i
COc1ccc(OC)c(/C=N/NC(=S)NCCc2ccccc2)c1 | i | i | i | i | nt | i | nt | nt | nt | nt
Cc1cc(C(=O)NC2CC(C)(C)Cc3c2cnn3-c2cccc(F)c2)n(C)n1 (centres undefined) | i | i | i | i | i | i | i | i | i | i
O=C(O)c1ccccc1NCc1cccs1 | i | i | i | i | i | i | nt | nt | nt | nt
O=C(Nc1ccc(Nc2ccccc2)cc1)C(Cl)Cl | i | i | 20.2 | i | i | 91.9 | i | i | i | i
CCOC(=O)C1CCN(S(=O)(=O)c2ccc3c(c2)CCN3C(=O)C2CCC2)CC1 | i | i | i | i | i | i | i | i | i | i
Cc1nc2ccc(NC(=O)Cc3ccc4c(c3)OCCO4)cc2s1 | i | i | 8.2 | i | i | i | i | i | i | i
Cc1ccc2oc(-c3cccc(NC(=S)NC(=O)c4cccs4)c3)nc2c1 | i | i | i | i | i | i | nt | nt | nt | nt
COc1cccc(C2c3c(C)nn(-c4ccc([N+](=O)[O-])cc4)c3N=C3C(=O)Nc4ccccc4N32)c1 (centres undefined) | i | i | 0.4 | i | i | i | i | i | i | i
CC(C)Cn1nc(C(=O)Nc2nnc(C3CC3)s2)c2ccccc2c1=O | i | i | 0.9 | i | i | i | i | i | i | i
COc1ccc(CNC(=O)/C=C/C(=O)O)cc1OC | i | i | 5.5 | i | i | i | i | i | i | i
CC1CN=C(N(Cc2ccccc2)C(=O)Nc2ccccc2)S1 (centres undefined) | i | i | i | i | i | i | nt | nt | nt | nt
O=C1/C(=C/c2cccs2)SC(=S)N1NS(=O)(=O)c1ccccc1 | i | i | i | i | i | nt | i | i | i | i
CCOc1ccc(/C=N/NC(=O)c2nnn(-c3nonc3N)c2COc2ccc(F)cc2)cc1 | i | i | i | i | i | nt | i | i | i | i
CN(C)S(=O)(=O)c1ccc(N2CCCC2)c(C(=O)Nc2nc3c(ccc4ccccc43)s2)c1 | i | i | 1.9 | i | i | i | i | i | i | i
Cc1occc1C(=O)NCc1ccccc1 | i | i | i | i | i | i | nt | nt | nt | nt
NC(=O)c1nc(-c2ccco2)nc2c1[nH]c(=O)n2-c1ccc(Cl)c(Cl)c1 | i | i | 1.2 | i | i | i | i | i | i | i
C/C(=N\Nc1cc(N2CCOCC2)ncn1)c1cccc([N+](=O)[O-])c1 | i | i | i | i | i | i | nt | nt | nt | nt
COc1ccc(-c2ccc3c(c2)S(=O)(=O)c2cccc(C(=O)NC4CCCCC4)c2C3=O)cc1OC | i | i | 1.1 | i | i | i | i | i | i | i
Cn1ncc2c(O/N=C(\N)c3ccc(C(F)(F)F)cc3)ncnc21 | i | i | i | i | i | i | nt | nt | nt | nt
